Where “and” joins values, the source holds several entries; their conditions need not be identical. Identical values can stand only once. Inconclusive results are not listed. More than one record can exist for a structure, and the calls need not agree. Calls of active or inactive are those of the source. The calls were made as follows, unless noted: active = hit-call score of the fitted dose curve at least 0.9, where 1 is the maximum; inconclusive = response in the unintended direction; inactive = score below 0.9.
Experiments:
[1] = target: Norway rat Vesicular Monoamine Transporter (VMAT2), neurotransmitter transporter, Slc18a2 (gene 25549) (UniProt Q01827); assay: NVS_TR_rVMAT2: NovaScreen (NVS) Transporter Assay for Norway rat Vesicular Monoamine Transporter (VMAT2), neurotransmitter transporter (AID 2283376);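 also: actives lower the bound radioligand signal below the DMSO level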
Procedure, shortened: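 Filter-based scintillation counting of radioligand bound to rat forebrain-derived VMAT2 protein, cell-free, 1 h post-dose. Signal loss relative to DMSO control scored; single-concentration duplicate screen (25 uM) followed by concentration-response testing of actives.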

[2] = target: Estrogen receptor beta (Homo sapiens) (UniProt Q92731); assay: OT_ER_ERbERb_1440: Odyssey Thera (OT) 24-hour HEK293T Protein-Complementation Assay for Estrogen Receptor-beta/-beta Homodimer (AID 2283380);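 also: scored as signal increase over DMSO baseline for both agonists and antagonists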
Procedure, shortened: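 HEK293T cells stably expressing ER beta LBD (aa 310-547) homodimer fragment-complementation reporter, dosed 24 h. Cells formaldehyde-fixed, Draq5-stained; gain in nuclear (agonist) or nuclear plus cytoplasmic (antagonist) fluorescence versus DMSO read by laser scanning cytometry.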

[3] = target: Bile acid receptor (Homo sapiens) (UniProt Q96RI1); assay: OT_FXR_FXRSRC1_0480: Odyssey Thera (OT) 8-hour HEK293T Protein-Complementation Assay for Farnesoid X receptor/SRC-1 Co-activator (AID 2283383)
Procedure, shortened: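 Fluorescence intensity read-out, 8 h post-dose, HEK293T protein-fragment complementation; FXR bait and SRC-1 prey each linked to reporter fragments. Activity scored as signal increase over DMSO negative control.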

[4] = target: Bile acid receptor (Homo sapiens) (UniProt Q96RI1); assay: OT_FXR_FXRSRC1_1440: Odyssey Thera (OT) 24-hour HEK293T Protein-Complementation Assay for Farnesoid X receptor/SRC-1 Co-activator (AID 2283384)
Procedure, shortened: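 Fluorescence readout, 24 h post-dose, HEK293T; FXR and SRC-1 fused to complementary reporter fragments, association reconstitutes signal. Positive-direction fit vs DMSO baseline.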

[5] = target: Retinoic acid receptor RXR-alpha (Homo sapiens) (UniProt P19793); assay: OT_NURR1_NURR1RXRa_1440: Odyssey Thera (OT) 24-hour HEK293T Protein Complementation Assay for Nurr1/retinoid X receptor (RXR) (AID 2283386)
Procedure, shortened: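 Fluorescence PCA read-out; HEK293T; 24 h post-dose; bait/prey fused to reporter fragments; gain-of-signal fit vs DMSO negative control.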

[6] = target: Peroxisome proliferator-activated receptor gamma (Homo sapiens) (UniProt P37231); assay: OT_PPARg_PPARgSRC1_0480: Odyssey Thera (OT) 8-hour Protein-Complementation Assay for Peroxisome Proliferator-activated Receptor Gamma / SRC-1 Co-activator (AID 2283387);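 also: nuclear to cytoplasmic split Venus YFP fluorescence ratio reporting PPARg SRC-1 interaction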
Procedure, shortened: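 Protein-fragment complementation of split Venus YFP reports PPARg/SRC-1 interaction in HEK293T (transfected 48 h before treatment), exposed 8 h. Readout: N/C fluorescence ratio at 488 nm from imaging, Draq5 for segmentation, positive fit relative to DMSO.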

[7] = target: Peroxisome proliferator-activated receptor gamma (Homo sapiens) (UniProt P37231); assay: OT_PPARg_PPARgSRC1_1440: Odyssey Thera (OT) 24-hour Protein-Complementation Assay for Peroxisome Proliferator-activated Receptor Gamma/ SRC-1 Co-activator (AID 2283388);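 also: nuclear to cytoplasmic ratio of reconstituted Venus YFP fluorescence in fixed imaged cells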
Procedure, shortened: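 Readout is the 488 nm N/C fluorescence ratio from fixed, Draq5-stained HEK293T cells after 24 h compound exposure. Cells carried transiently transfected PPARg and SRC-1 fused to Venus fragments, transfected 48 h before treatment.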

[8] = target: rat Serotonin Transporter (SERT), Slc6a4 (gene 25553) (UniProt P31652); assay: NVS_TR_rSERT: NovaScreen (NVS) Transporter Assay for rat Serotonin Transporter (SERT) (AID 2283375)
Procedure, shortened: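 Radioligand binding with competitive displacement on rat forebrain membrane preparations, counted by filtration and scintillation after 1 h. Primary single-point duplicates at 25 uM; active chemicals followed up in concentration-response. DMSO served as baseline.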

[9] = target: Retinoic acid receptor RXR-alpha (Homo sapiens) (UniProt P19793); assay: OT_NURR1_NURR1RXRa_0480: Odyssey Thera (OT) 8-hour HEK293T Protein Complementation Assay for Nurr1/retinoid X receptor (RXR) (AID 2283385)
Procedure, shortened: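 Read-out: fluorescence from protein-fragment complementation between Nurr1 and RXRα in human HEK293T cells, 8 h after dosing. DMSO served as negative control; increased signal counted as activity.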

[10] = target: human Norepinephrine Transporter (NET), SLC6A2 (gene 6530) (UniProt P23975); assay: NVS_TR_hNET: NovaScreen (NVS) Transporter Assay for human Norepinephrine Transporter (NET) (AID 2283377);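 also: cell-free membrane protein extracted from CHO cells expressing human NET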;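 as to AC50: displacement of radioligand from human NET seen as loss of scintillation signal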
Procedure, shortened: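 CHO cell extracts expressing the transporter; tritiated or iodinated tracer displaced competitively; filtration plus scintillation readout at 1 h. Single-point duplicates at 25 uM, concentration series for follow-up; activity = signal drop relative to DMSO.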

[11] = target: Agonist Androgen Response Element (ARE), AR (gene 367) (UniProt P10275); assay: OT_AR_ARELUC_AG_1440: Odyssey Thera (OT) 24-hour CHO-K1 Luciferase Assay for Agonist Androgen Response Element (ARE) (AID 2283379)
Procedure, shortened: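 Gain-of-signal reporter endpoint: cells (CHO-K1, hamster) are treated 24 h, luciferin/ATP reagent added, and luminescence compared with DMSO baseline.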

[12] = target: Estrogen receptor (Homo sapiens) (UniProt P03372); assay: OT_ERa_GFPERaERE_0480: Odyssey Thera (OT) 8-hour HeLa Transcription Induction Assay for Estrogen Receptor (AID 2283381; active = hit-call score of the fitted dose curve at least 0.9, where 1 is the maximum; inactive = score below 0.9)
Procedure, shortened: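 GFP-ERE reporter, HeLa, 8 h exposure. Readout: fluorescence microscopy, high-content image analysis. Fit direction positive vs DMSO negative control.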

[13] = target: human Dopamine Transporter (DAT), SLC6A3 (gene 6531) (UniProt Q01959); assay: NVS_TR_hDAT: NovaScreen (NVS) Transporter Assay for human Dopamine Transporter (DAT) (AID 2283374);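 also: activity means loss of bound radioligand signal relative to DMSO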
Procedure, shortened: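 hDAT membranes + tritiated/iodinated radioligand, competitive displacement; 1 h; filter scintillation readout. Single conc 25 uM (duplicate), then conc-response for actives. DMSO = negative control.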

[14] = CEETOX_H295R_11DCORT: CeeTox H295R High-throughput Steroidogenesis Assay for 11-Deoxycortisol (11DCORT) (AID 2283432; active = hit-call score of the fitted dose curve at least 0.9, where 1 is the maximum; inactive = score below 0.9;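 as to AC50: 11-deoxycortisol secreted into the medium measured by LC-MS/MS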); conditions: actives raise or lower the signal
Procedure, shortened: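 Human adrenal H295R cells were prestimulated with 10 uM forskolin for 48 h, then exposed to test chemical (0.1% DMSO final) for 48 h. Medium 11-deoxycortisol was quantified by MTBE extraction and HPLC-MS/MS; bidirectional fitting relative to DMSO.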

[15] = CEETOX_H295R_OHPREG: CeeTox H295R High-throughput Steroidogenesis Assay for OH-Pregnenolone (OHPREG) (AID 2283434; active = hit-call score of the fitted dose curve at least 0.9, where 1 is the maximum; inactive = score below 0.9); conditions: actives raise or lower the signal
Procedure, shortened: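 H295R, 10 uM forskolin pre-stim 48 h; test chemical 48 h, 0.1% DMSO final. MTBE extraction, reverse-phase C18 HPLC-ESI+ MS/MS of medium. Gain/loss vs DMSO; viability by MTT in same wells.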

[16] = CEETOX_H295R_OHPROG: CeeTox H295R High-throughput Steroidogenesis Assay for OH-Progesterone (OHPROG) (AID 2283435; active = hit-call score of the fitted dose curve at least 0.9, where 1 is the maximum; inactive = score below 0.9;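 as to AC50: 17alpha-hydroxyprogesterone secreted into medium measured by HPLC-MS/MS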); conditions: actives raise or lower the signal
Procedure, shortened: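 HPLC-MS/MS quantification of 17alpha-hydroxyprogesterone secreted by H295R cells after 48 h chemical exposure, following 48 h 10 uM forskolin prestimulation. Gain or loss of signal fitted relative to DMSO. Viability checked by MTT in the same wells.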

[17] = CEETOX_H295R_CORTIC: CeeTox H295R High-throughput Steroidogenesis Assay for Corticosterone (CORTIC) (AID 2283437; active = hit-call score of the fitted dose curve at least 0.9, where 1 is the maximum; inactive = score below 0.9;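 also: corticosterone secreted into medium quantified by mass spectrometry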); conditions: actives raise or lower the signal
Procedure, shortened: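 48 h forskolin (10 uM) prestim, then 48 h chemical exposure, final DMSO 0.1%. Readout: corticosterone in medium by LC-MS/MS after MTBE extraction. Gain/loss fit vs DMSO; MTT viability in same wells.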

[18] = target: Estrogen receptor (Homo sapiens) (UniProt P03372); assay: OT_ERa_GFPERaERE_0120: Odyssey Thera (OT) 2-hour HeLa Transcription Induction Assay for Estrogen Receptor (AID 2283382)
Procedure, shortened: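 Fluorescence microscopy read-out: inducible fluorescent protein reporter in HeLa cells, imaged 2 h post-dose. Signal increase over DMSO negative control fitted as single primary endpoint via high content image analysis.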

[19] = CEETOX_H295R_ANDR: CeeTox H295R High-throughput Steroidogenesis Assay for Androstenedione (ANDR) (AID 2283436; active = hit-call score of the fitted dose curve at least 0.9, where 1 is the maximum; inactive = score below 0.9); conditions: actives raise or lower the signal
Procedure, shortened: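 48 h chemical exposure, H295R cells, DMEM/F12 + ITS+ and Nu-Serum. Medium androstenedione: MTBE extraction, C18 reverse-phase HPLC, ESI+ MS/MS. Fit bidirectional vs DMSO; MTT viability in same wells.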

[20] = target: mouse Estrogen Receptor alpha (Era), Esr1 (gene 13982) (UniProt P19785); assay: NVS_NR_mERa: NovaScreen (NVS) Nuclear Receptor Binding Assay for mouse Estrogen Receptor alpha (Era) (AID 2283378);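 also: hit means loss of bound radioligand signal relative to DMSO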
Procedure, shortened: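 Filter radiodetection of radioligand displacement from extracted receptor protein, measured 18 h post-dose. Single 25 uM concentration in duplicate initially, with concentration-series follow-up. Binding loss fitted relative to DMSO.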

Measured: AC50

Sequence of Estrogen receptor (Homo sapiens) (P03372 whole entry, looked up): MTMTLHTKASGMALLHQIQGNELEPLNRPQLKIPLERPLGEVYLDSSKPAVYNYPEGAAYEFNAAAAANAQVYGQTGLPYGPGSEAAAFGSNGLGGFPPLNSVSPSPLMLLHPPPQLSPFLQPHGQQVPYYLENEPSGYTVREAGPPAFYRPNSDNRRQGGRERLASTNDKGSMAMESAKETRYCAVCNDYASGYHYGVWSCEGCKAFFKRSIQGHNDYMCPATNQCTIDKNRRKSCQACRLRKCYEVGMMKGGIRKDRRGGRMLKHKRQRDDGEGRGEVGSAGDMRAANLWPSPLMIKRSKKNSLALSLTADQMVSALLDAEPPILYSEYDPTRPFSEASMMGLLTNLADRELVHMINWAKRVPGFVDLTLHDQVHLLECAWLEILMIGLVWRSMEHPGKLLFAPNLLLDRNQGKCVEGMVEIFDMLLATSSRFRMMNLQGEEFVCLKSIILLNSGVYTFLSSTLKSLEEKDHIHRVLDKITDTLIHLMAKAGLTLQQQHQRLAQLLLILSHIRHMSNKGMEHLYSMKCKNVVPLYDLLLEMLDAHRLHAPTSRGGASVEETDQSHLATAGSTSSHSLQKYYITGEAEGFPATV
Sequence of human Dopamine Transporter (DAT), SLC6A3 (gene 6531) (Q01959 whole entry, looked up): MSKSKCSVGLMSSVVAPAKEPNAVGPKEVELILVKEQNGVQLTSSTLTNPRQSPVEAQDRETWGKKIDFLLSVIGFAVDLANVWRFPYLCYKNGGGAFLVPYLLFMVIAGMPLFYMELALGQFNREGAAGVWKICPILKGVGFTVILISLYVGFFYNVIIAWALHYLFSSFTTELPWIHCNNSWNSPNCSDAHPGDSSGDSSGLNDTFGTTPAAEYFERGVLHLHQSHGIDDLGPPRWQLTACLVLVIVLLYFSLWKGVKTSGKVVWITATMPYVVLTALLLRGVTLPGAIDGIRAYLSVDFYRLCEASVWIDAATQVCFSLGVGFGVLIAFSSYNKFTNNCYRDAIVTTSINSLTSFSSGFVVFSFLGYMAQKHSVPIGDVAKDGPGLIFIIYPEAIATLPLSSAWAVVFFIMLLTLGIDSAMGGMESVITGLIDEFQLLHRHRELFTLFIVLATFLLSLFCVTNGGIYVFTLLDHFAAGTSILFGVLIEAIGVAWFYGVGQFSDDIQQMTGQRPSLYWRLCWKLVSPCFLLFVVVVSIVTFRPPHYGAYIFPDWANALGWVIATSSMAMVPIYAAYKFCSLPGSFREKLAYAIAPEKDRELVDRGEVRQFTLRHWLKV
Sequence of Norway rat Vesicular Monoamine Transporter (VMAT2), neurotransmitter transporter, Slc18a2 (gene 25549) (Q01827 whole entry, looked up): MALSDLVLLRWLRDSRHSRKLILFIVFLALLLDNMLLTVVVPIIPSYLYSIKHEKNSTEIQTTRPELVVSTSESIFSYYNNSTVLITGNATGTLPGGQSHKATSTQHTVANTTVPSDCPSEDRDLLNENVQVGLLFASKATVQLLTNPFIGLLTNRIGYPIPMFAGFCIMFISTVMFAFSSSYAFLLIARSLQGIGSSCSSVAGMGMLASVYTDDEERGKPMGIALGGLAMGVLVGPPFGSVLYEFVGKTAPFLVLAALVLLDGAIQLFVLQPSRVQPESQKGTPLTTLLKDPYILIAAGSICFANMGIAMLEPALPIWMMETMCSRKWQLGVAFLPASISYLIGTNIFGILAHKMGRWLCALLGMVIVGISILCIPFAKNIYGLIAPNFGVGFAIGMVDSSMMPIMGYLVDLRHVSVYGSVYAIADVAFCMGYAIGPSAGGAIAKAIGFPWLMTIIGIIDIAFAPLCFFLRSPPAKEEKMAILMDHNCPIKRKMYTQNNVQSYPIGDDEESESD
Sequence of Estrogen receptor beta (Homo sapiens) (Q92731 whole entry, looked up, the tested form may be a part): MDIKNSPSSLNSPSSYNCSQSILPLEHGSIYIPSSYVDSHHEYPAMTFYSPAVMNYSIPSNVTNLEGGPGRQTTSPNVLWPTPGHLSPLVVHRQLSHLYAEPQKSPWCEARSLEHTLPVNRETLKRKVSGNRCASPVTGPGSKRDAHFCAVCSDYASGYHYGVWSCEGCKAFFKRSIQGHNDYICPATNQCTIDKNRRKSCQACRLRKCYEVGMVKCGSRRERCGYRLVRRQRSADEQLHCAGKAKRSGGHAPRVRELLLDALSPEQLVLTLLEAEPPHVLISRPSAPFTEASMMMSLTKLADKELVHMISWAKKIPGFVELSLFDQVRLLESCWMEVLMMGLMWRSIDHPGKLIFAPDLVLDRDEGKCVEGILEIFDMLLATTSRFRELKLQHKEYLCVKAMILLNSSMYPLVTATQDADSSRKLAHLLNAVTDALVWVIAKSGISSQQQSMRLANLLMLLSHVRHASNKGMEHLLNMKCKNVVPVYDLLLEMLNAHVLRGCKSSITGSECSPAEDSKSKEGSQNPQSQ
Sequence of rat Serotonin Transporter (SERT), Slc6a4 (gene 25553) (P31652 whole entry, looked up): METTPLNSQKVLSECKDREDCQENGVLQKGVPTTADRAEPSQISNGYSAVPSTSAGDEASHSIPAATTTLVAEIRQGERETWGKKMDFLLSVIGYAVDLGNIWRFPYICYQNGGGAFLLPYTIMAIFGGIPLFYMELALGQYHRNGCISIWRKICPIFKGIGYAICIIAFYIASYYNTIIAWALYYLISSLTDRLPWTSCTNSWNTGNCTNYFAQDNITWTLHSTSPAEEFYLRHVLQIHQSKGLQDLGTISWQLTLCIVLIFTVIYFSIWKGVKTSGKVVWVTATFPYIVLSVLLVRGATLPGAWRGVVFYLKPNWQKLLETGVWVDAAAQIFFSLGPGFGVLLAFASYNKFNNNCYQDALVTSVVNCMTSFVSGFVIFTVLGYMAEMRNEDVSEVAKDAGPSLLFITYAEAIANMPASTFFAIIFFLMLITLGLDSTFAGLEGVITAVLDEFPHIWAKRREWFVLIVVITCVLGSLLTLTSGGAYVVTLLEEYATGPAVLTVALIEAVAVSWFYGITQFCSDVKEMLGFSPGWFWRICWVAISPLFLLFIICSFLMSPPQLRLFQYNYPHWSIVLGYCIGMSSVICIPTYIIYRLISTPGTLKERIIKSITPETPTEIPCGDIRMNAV
Sequence of Peroxisome proliferator-activated receptor gamma (Homo sapiens) (P37231 whole entry, looked up, the tested form may be a part): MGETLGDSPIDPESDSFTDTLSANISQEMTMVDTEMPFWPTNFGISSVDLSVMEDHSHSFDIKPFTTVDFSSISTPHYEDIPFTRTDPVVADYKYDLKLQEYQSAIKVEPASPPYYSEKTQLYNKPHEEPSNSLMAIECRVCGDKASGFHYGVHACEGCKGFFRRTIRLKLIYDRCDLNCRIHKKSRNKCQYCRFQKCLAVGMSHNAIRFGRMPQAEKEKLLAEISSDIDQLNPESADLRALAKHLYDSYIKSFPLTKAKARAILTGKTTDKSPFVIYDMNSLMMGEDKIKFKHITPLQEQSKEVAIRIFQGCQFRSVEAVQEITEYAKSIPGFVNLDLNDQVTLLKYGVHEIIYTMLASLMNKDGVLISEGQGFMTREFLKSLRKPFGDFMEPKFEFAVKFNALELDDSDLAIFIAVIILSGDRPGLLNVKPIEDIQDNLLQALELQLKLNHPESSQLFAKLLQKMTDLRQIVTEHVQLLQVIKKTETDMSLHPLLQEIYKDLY
Sequence of mouse Estrogen Receptor alpha (Era), Esr1 (gene 13982) (P19785 whole entry, looked up): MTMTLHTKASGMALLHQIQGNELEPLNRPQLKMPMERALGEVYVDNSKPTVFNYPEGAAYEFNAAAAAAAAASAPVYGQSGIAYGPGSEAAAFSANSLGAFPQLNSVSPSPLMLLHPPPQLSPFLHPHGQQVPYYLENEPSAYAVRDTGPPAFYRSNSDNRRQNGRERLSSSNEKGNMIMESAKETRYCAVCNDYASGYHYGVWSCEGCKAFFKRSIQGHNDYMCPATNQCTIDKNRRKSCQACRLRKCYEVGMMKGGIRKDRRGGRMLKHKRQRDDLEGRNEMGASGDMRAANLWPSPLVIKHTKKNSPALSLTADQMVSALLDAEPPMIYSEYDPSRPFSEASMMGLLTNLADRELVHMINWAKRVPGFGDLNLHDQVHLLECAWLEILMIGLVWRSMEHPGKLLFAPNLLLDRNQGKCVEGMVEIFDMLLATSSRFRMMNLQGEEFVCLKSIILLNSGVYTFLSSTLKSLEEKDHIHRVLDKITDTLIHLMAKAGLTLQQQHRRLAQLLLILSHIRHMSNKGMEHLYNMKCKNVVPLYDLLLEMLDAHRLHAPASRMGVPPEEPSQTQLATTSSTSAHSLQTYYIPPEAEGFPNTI
Sequence of Bile acid receptor (Homo sapiens) (Q96RI1 whole entry, looked up, the tested form may be a part): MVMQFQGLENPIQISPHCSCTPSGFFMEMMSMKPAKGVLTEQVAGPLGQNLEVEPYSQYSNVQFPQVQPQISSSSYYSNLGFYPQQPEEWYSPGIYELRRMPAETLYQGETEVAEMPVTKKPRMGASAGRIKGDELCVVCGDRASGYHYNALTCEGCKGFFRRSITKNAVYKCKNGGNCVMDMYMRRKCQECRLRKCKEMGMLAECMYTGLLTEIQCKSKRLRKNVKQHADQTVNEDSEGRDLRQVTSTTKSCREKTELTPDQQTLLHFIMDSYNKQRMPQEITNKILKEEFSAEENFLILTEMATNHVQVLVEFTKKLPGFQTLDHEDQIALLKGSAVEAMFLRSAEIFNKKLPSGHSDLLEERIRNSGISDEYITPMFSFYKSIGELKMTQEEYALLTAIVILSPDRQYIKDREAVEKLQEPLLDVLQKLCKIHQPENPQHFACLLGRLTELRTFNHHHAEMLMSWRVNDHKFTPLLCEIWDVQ
Sequence of Retinoic acid receptor RXR-alpha (Homo sapiens) (P19793 whole entry, looked up, the tested form may be a part): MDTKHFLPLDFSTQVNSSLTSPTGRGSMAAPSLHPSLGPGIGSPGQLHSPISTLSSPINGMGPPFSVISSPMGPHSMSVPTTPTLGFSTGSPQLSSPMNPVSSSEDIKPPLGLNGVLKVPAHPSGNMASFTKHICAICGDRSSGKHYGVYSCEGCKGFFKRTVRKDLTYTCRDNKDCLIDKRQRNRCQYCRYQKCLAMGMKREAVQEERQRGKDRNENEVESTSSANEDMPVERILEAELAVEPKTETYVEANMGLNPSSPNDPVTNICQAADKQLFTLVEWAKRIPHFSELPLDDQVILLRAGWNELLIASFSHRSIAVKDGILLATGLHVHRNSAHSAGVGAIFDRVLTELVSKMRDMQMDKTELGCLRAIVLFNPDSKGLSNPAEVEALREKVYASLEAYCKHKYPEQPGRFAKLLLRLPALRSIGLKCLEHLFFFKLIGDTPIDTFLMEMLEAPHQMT

CCCCCCCCOC(=O)c1ccc(C(=O)OCCCCCCCC)c(C(=O)OCCCCCCCC)c1
inactive: [1] | [2] | [3] | [4] | [5] | [6] | [7]

COC(=O)c1ccccc1N
inactive: [8] | [1] | [2] | [9] | [6] | [7]

Nc1ccc([N+](=O)[O-])cc1
active: [4] 13.3 µM | [5] 26.9 µM
inactive: [10] | [11] | [2] | [9] | [5] | [6] | [7]

O=[N+]([O-])C(Br)(CO)CO
inactive: [10] | [2] | [12] | [6] | [7]

Nc1ccc(Cc2ccc(N)cc2)cc1
active: [13] 9.3 µM | [14] 40.3 µM | [15] 4.31 µM | [16] 4.68 µM
inactive: [3] | [4] | [9] | [6] | [7] | [17]

O=C(N[C@H](c1ccccc1)[C@@H]1CN2CCC1CC2)c1c(Cl)ccc(C(F)(F)F)c1Cl
inactive: [2] | [3] | [6] | [7]
active: [13] 23.1 µM | [8] 0.359 µM | [10] 13.3 µM

Cn1cc(-c2ccccc2)c(=O)c(-c2cccc(C(F)(F)F)c2)c1
active: [13] 16.5 µM
inactive: [12] | [18] | [9] | [6] | [7] | [14] | [15] | [16] | [17]

O=C(Nc1ccccc1)c1ccccc1I
active: [10] 11.2 µM | [14] 27.8 µM | [15] 32.3 µM | [16] 40.9 µM
inactive: [2] | [12] | [18] | [9] | [6] | [7] | [19] | [17]

CCOC(=O)[C@]1(c2ccccc2)Oc2ccccc2[C@@H]1N
active: [13] 2.98 µM | [8] 1.23 µM | [10] 1.56 µM | [14] 2.19 µM | [15] 1.4 µM | [16] 3.16 µM | [17] 0.33 µM
inactive: [2] | [3] | [4] | [6] | [7]

Nc1ccc(N=Nc2ccccc2)cc1
active: [13] 2.24 µM | [10] 9.76 µM | [2] 35.6 µM | [4] 12.2 µM | [14] 36.7 µM | [15] 50 µM | [16] 12.6 µM
not listed: [1] | [5] | [8] | [11] | [19]
inactive: all other assays above

CCCCCCCCn1sccc1=O
active: [5] 12 µM
inactive: [13] | [20] | [2] | [12] | [18] | [6] | [7]

Nc1ccc(Oc2ccc(N)cc2)cc1
active: [13] 3.25 µM | [14] 24.2 µM | [15] 5.04 µM | [17] 0.493 µM
inactive: [2] | [9] | [5] | [6] | [7] | [16]

Cc1cccc(N)c1N
inactive: [2] | [9] | [5] | [7] | [14] | [17]
active: [10] 5.57 µM | [3] 42.8 µM | [4] 49.3 µM | [9] 33.9 µM | [6] 31.9 µM and 66.9 µM | [15] 27 µM | [16] 18.5 µM

CCC[CH2][Sn]([Cl])([CH2]CCC)[CH2]CCC
active: [13] 3.59 µM | [8] 8.54 µM | [10] 0.361 µM | [4] 82 µM
inactive: [20] | [12] | [18] | [3] | [9]

C=CCc1ccc2c(c1)OCO2
inactive: [1] | [2] | [9] | [5] | [6] | [7]

COP(=S)(OC)SCN1C(=O)c2ccccc2C1=O
inactive: [2] | [3] | [4] | [9] | [6] | [7] | [14] | [15] | [16] | [17]
active: [10] 2.04 µM

Source: PubChem BioAssay (EPA / NIEHS)
